Screening data deposited in PubChem BioAssay by SRMLSC.
Spn PMK inh = inhibitors of Streptococcus pneumoniae phosphomevalonate kinase; inhibition, % at 10 µM; 0.49% of 65,000 active; purified PMK, PK/LDH-coupled NADH absorbance 340 nm;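 active means top-ranked compounds by inhibition in the single 10 µM screen, taking a fixed number of the strongest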;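 further: 0% = full reaction with DMSO carrier and 100% = background rate without enzyme reaction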
Fluor 339 460 = intrinsic fluorescence of library compounds, ex339/em460 – biochemical, MLSMR library, data from DPM-DC assay, artefact control, profiling panel. compound autofluorescence, ex339/em460 nm, NADH buffer; stronger effect = higher value; 1 = no-compound wells, NADH background. fluorescence fold increase at 10 µM. 5.5% of 65,000 active;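 active means at 10 µM, mean starting fluorescence two-fold or more over control wells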;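 further: signal is the first read of a kinetic run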
NADH enzymes = blocks coupling enzymes of NAD/NADH assays; 0.02% of 65,000 active; coupled PK/LDH NADH assays, four targets; IC50, µM (series often up to 10 µM), for inactives: at the top dose inhibition;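 active means single-dose screening hits from any of four coupled enzyme assays that gave an IC50 when retested across doses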;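 further: the DPM-DC format reads NADH fluorescence rather than 340 nm absorbance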
MK inhibit = blocks S. pneumoniae mevalonate kinase; purified MK, PK/LDH-coupled NADH absorbance 340 nm; inhibition, % at 10 µM; 0.48% of 65,000 active; AID 555;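 active means ranked among the strongest by inhibition in the single 10 µM screen, a fixed top-ranked set picked for dose follow-up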
A340 absorber = compound absorbs light at 340 nm. compound absorbance at 340 nm, fold over control. fold change at 10 µM. 65,000 tested, under 10 active. AID 708;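 active means at 10 µM dose, initial 340 nm absorbance at least 2 fold that of control wells; inactive means change under 2 fold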;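 further: initial absorbance extrapolated from kinetic A340 decline of NADH oxidation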
Spn DPM-DC inh = blocks S. pneumoniae diphosphomevalonate decarboxylase. AID 556. 0.49% of 65,000 active. calls only at 10 µM. purified DPM-DC, PK/LDH coupled NADH fluorescence;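 active means the 320 compounds with the highest percent inhibition in the single-dose primary screen, excluding strongly autofluorescent ones, cut at about 32% in these data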;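 further: kinetic rate of NADH fluorescence loss reporting ADP formed by the decarboxylase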
Active calls of the source: *; i = inactive; · = no result shown; + = active, no number. Rows were chosen to be rich in hits. Some 6.8% of all compounds tested hit in one or more screens of this group.

SMILES	Spn PMK inh	Fluor 339 460	NADH enzymes	MK inhibit	A340 absorber	Spn DPM-DC inh
Cc1ccc2cc(C)c(N3CCN(c4ccccn4)CC3)nc2c1	0	1.5	4%	0	1.1	i
CCCn1c(=O)c2ccccc2n2c(SCCOc3ccccc3F)nnc12	14	1	4%	1	0.98	i
CC(C)c1nnc(NC(=O)CCC(=O)NCc2ccco2)s1	13	1.1	6%	4	1	i
Cc1[nH]n2c(=O)c3c(nc2c1-c1ccccc1)CCCC3	9	1.5	6%	3	1	i
COc1ccc(N2CC(C(=O)NCCCN3CCOCC3)CC2=O)cc1 (centres undefined)	0	1.1	17%	51*	1	i
O=C1CCCC2=C1C(c1ccncc1)c1c(nc(SCc3ccccc3Cl)[nH]c1=O)N2 (centres undefined)	6	2.1*	11%	9	1	i
CCc1nc(N2CCCC2)c(C#N)c2c1CCCC2	12	1.6	4%	0	0.93	i
CCN(CC)c1ccc(NC(=O)c2cccc(C)c2OC)c(C)c1	0	1.1	0%	0	1.1	i
COc1ccc(OC)c2c(C)cc(N3CCCN(C)CC3)nc12	0	2.2*	1%	1	1.1	·
O=c1c2ccccc2nc(-c2ccccc2)n1CCN1CCOCC1	11	1.1	7%	10	1	i
CCCCc1c(O)nc(SCC(=O)N2CCOCC2)n(-c2ccccc2C)c1=O	6	1.1	5%	10	1	i
O=c1n(Cc2ccccc2)c2cc(Cl)cnc2n1Cc1ccccc1	0	2.8*	4%	6	1	i
CCN(CCNC(=O)C1CCN(c2nnc(-n3cccc3)s2)CC1)c1ccccc1	11	0.94	21%	11	1	+
CCCCc1nc(NCCN2CCOCC2)c(C#N)c2c1COC(C)(C)C2	2	1.2	3%	11	1	i
COc1cc2cc(C(c3nnnn3Cc3ccc(F)cc3)N3CCCCCC3)c(=O)[nH]c2cc1OC (centres undefined)	5	2.1*	9%	7	1.1	i
CCn1c(SCC(=O)Nc2ccc(OCc3ccccc3)cc2)nnc1-c1ccco1	8	1.1	6%	9	1	i
COC(=O)c1c(C(=O)OC)c2ccncn2c1Cl	17	1.7	24%	10	1.1	+
COc1ccc(Cn2c(SCC(=O)NCc3ccco3)nc3ccsc3c2=O)cc1	4	1.1	3%	6	1	i
CCOc1ccc(S(=O)(=O)NCc2ccc(F)cc2)c2cccnc12	0	3.5*	10%	1	1.1	i
N#Cc1c(N)n(CCOC(=O)c2cccc(Br)c2)c2nc3ccccc3nc12	0	2.4*	3%	1	1	·
CCOC(=O)C1CCN(C(=O)c2cnn3c(C)cc(C)nc23)CC1	20	3.5*	15%	0	0.96	i
CC(=O)c1cccc(NC(=O)c2cc3nc(C)cc(C)n3n2)c1	7	2.5*	10%	5	1	i
COc1cc(C(=O)Nc2cccc(-c3nc4ccccc4o3)c2C)cc(OC)c1OC	7	1.2	5%	5	1.1	i
CCCCNC(=O)c1cc2c(=O)n3cccc(C)c3nc2n(Cc2ccccc2)c1=N	0	4*	4%	7	1.1	·
COC(=O)C1=CNC=C(C(=O)OC)C1c1ccccc1Cl	0	3.6*	0%	0	1	·
SMILES	Spn PMK inh	Fluor 339 460	NADH enzymes	MK inhibit	A340 absorber	Spn DPM-DC inh
CN(C)C(=O)N1CCCC(C(=O)NCc2cccs2)C1 (centres undefined)	21	0.98	7%	0	0.99	i
COC(=O)CCN(C1CCCCC1)S(=O)(=O)c1ccc(S(=O)(=O)N2CCCCC2)cc1	8	1.1	3%	0	1	i
CCOc1ccc(OCC(=O)N2CCOCC2)cc1	0	1.1	4%	11	1.1	i
CCOC(=O)c1c(-c2ccc(OC)cc2)nc2nonc2c1N	0	1.3	3%	0	1.2	i
CNc1oc(-c2cccs2)nc1C#N	4	2.4*	2%	0	1.1	·
O=c1oc2c(CN3CCOCC3)c(O)c(Cl)cc2c2c1CCC2	9	3.8*	8%	6	1.1	·
